Experimental findings from PubChem BioAssay AID951 (NMMLSC, 2007) are described below.

One may read the inhibition as the change of the read-out against control, counted positive when it falls.

Among all 190,000 compounds or so, about 140 (0.074%) were called active. Many of the other results were omitted from the sample, so actives are more common in it than they were. A number with no mark means an inactive call. Rule as the data show it: active = inhibition above about 40%.

Bcl-2-like protein 10 (Homo sapiens), sequence (Q9HD36 whole entry, looked up): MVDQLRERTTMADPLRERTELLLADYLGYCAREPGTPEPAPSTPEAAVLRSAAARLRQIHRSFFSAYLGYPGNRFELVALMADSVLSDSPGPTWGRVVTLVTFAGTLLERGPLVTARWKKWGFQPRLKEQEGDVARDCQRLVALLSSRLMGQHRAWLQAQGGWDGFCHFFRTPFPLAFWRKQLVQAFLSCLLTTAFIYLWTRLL

The test addresses Bcl-2-like protein 10 (Homo sapiens) (UniProt Q9HD36). The experiment in a line: Bcl-B and Bim peptide interaction disruptors – biochemical, multiplexed, human Bcl-2 family, primary screen (AID 951).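 Also: 0% = tracer peptide without compound and 100% = reference inhibitor peptide.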 The note with it: bead-based flow cytometry, Bim peptide-Bcl-B binding; at 10 µM; active compounds read high. A general note: Flow cytometry measures light scatter and fluorescence of single cells or particles in a stream.
Take `Cc1cccc(C(=O)OC(C)CN2CCN(C)CC2)c1` (stereo not given): the inhibition was -4%.

`C/C(=N/NC(=O)CSc1ccccn1)c1ccc([N+](=O)[O-])cc1`: the inhibition was -2%. With `CCCC1NC(=S)NC(C)=C1C(C)=O` (stereo not given), the inhibition was -2%.

For `O=C(Nc1ccc(Br)cn1)c1ccc([N+](=O)[O-])cc1Cl`, the inhibition is -6%. For the molecule `CC(O)C(NS(=O)(=O)c1ccc(Cl)cc1)C(=O)OCc1cc([N+](=O)[O-])cc2c1OCOC2` (stereo not given), the inhibition is 0%. Take `CC(C)(C)NC(=O)COC(=O)c1cc(Cl)ccc1[N+](=O)[O-]`: the inhibition is 0%. `S=c1nc(C23CC4CC(CC(C4)C2)C3)nc2sccn12`: the inhibition is 2%. As for `CN(C)c1ccc(C(=S)N2CCN(C(=S)Nc3ccc(Cl)cc3)CC2)cc1`, the inhibition was -6%.

Regarding `Cc1cccc(NC(=S)N2CCCC(c3nc4ccccc4[nH]3)C2)c1` (stereo not given), the inhibition was -14%.

Take `CC(Cc1cccs1)NC(=O)c1cccc(Cl)c1` (stereo not given): the inhibition is -4%.

With `CC(NC(=O)COC(=O)c1ccc2c(c1)OCO2)c1ccccc1` (stereo not given), the inhibition was 0%. To `Cc1nc2ccccc2n1CC(=O)N/N=C/c1cccs1` belongs -6%; to `CN1CCN(C(=O)CCc2ncc(C(F)(F)F)cc2Cl)CC1`, -8%. To `COc1ccc(C(=O)NCC(=O)N/N=C/c2ccc([N+](=O)[O-])s2)cc1OC` belongs -2%; to `CCOC(=O)c1oc2c(CN3CCN(CCO)CC3)c(O)c(CC)cc2c(=O)c1-c1nc2ccccc2s1`, 0%; to `Cc1cc(C)n(-c2ccc3nncn3n2)n1`, 2%. To `NC(=O)c1ccccc1N=Cc1ccc2ccccc2c1` belongs -4%. For the molecule `COc1ccccc1N1CCN(CC(=O)NC(=O)NCc2ccco2)CC1`, the inhibition is -9%. To `O=C(CCC(=O)c1cccs1)NC1CCCCCC1` belongs -1%; to `CC(=O)NS(=O)(=O)c1ccc(NC(=O)C2C3C=CC(C3)C2C(=O)O)cc1` (stereo not given), -5%. Regarding `Cc1ccc(S(=O)(=O)NNC(=O)Nc2cccc3ccccc23)cc1`, the inhibition is 0%. For `CCOc1ccc(NC(=O)CN(C)CC(=O)NC(C)c2ccccc2)cc1OCC` (stereo not given), the inhibition was -4%. As to `Cc1ccccc1C(=O)OC1OC(=O)C(Cl)=C1Nc1ccccc1` (stereo not given), the inhibition is -2%. As to `CCCCc1ccc(NC(=S)N2CCCC(CO)C2)cc1` (stereo not given), the inhibition was -7%. To `CN1CCN(c2ccc(S(=O)(=O)N3CCCCC3)cc2NC(=O)Cc2ccccc2F)CC1` belongs -4%. To `O=C(NCCCn1ccnc1)C(=O)c1cn(CC(=O)N2CCCCCC2)c2ccccc12` belongs 0%; to `O=C(NNC(=S)NCCCN1CCOCC1)c1ccncc1`, -2%; to `Cc1ccn(-c2cccc(-n3ccc(C)n3)n2)n1`, 0%. `N/C(=N/O)c1cccn1Cc1ccccc1[N+](=O)[O-]`: the inhibition is -4%. In the case of `CN1CCN(CCNC(=O)Nc2ccc([N+](=O)[O-])cc2)CC1`, the inhibition was -5%. To `Cc1c(Br)c([N+](=O)[O-])nn1CC(=O)Nc1sc2c(c1C(=O)OC(C)C)CCC(C)C2` (stereo not given) belongs 2%; to `COc1cc(C2/C(=C(\O)c3ccc4c(c3)CC(C)O4)C(=O)C(=O)N2Cc2ccco2)ccc1O` (stereo not given), 1%; to `CC1=NN(C(=O)CCCc2ccccc2)C(O)(C(F)(F)F)C1` (stereo not given), -2%. In the case of `O=C(CSc1nn(-c2ccc(F)cc2)c(=S)s1)NC1CCS(=O)(=O)C1` (stereo not given), the inhibition is -1%. For `CS(=O)(=O)c1ccc2nc(NC(=O)c3ccc(Cl)nc3)sc2c1`, the inhibition was -2%.

On to `Cn1ncc2c(NNC(=O)Cc3cccc4ccccc34)ncnc21`, for which the inhibition is -3%. Turning to `O=C(COC(=O)CNC(=O)c1ccccc1F)NCC(F)(F)F`, the inhibition was -5%. To `CC(C)(C)NC(=O)NC(=O)CN1CCC(Cc2ccccc2)CC1` belongs -1%. For the molecule `OCCC1CN(Cc2cccn2-c2nccs2)CCN1CCc1ccccc1` (stereo not given), the inhibition is -1%.

Take `Cc1ccc(COc2ccc(C(=O)NN)cc2)cc1`: the inhibition is -3%.

For `CCOc1cc2[nH]c(=O)n(Cc3ccc(C(=O)NCCCN4CCCC4=O)cc3)c(=O)c2cc1OCC`, the inhibition is -6%. To `C/C(=N\NC(=O)c1cccc(N2CCCC2=O)c1)c1ccc(N)cc1` belongs -7%.

Consider `COC(=O)C1CCN(C(=O)c2cc(=O)[nH]c3ccccc23)CC1`, for which the inhibition is -1%. On to `O=C(Nn1cnc2ccccc2c1=O)c1ccc([N+](=O)[O-])cc1Cl`, for which the inhibition was 0%. To `Cc1ccc(Nc2nc(CSc3nnc(-c4ccncc4)n3-c3ccccc3C)cs2)cc1` belongs -11%.
